# Data published in ChEMBL document CHEMBL3988442, “University of Dundee, Small-Polar-MMV Screening Library” (2021).
# The campaign covered roughly 53,000 compounds. About 900 (1.7%) showed an effect of 50% or more. The list comes from a sample in which strong results are over-represented; it also holds similar structures and randomly drawn compounds.
# Test system: Mycobacterium tuberculosis
# Assay: Cornell - Phenotypic assay to identify agents that inhibit growth of Mycobacterium tuberculosis
# Format: functional
# Set-up: scale not given: direction of the effect not stated beside the values
# Conditions: 10 mM as filed; unlikely as a test dose
row,SMILES,Percent Effect
1,O=C(O)C1CCCN1c1nc(C2CC2)cc(C(F)(F)F)n1 (configuration not stated),4.747%
2,CN(C)c1nccc(C2CCN(c3ncccn3)CC2)n1,38.24%
3,CC(=O)N1CCCN(C(=O)c2cnn(-c3ccccc3Cl)c2)CC1,-28.49%
4,c1ccc(-c2nc(CCNCc3ccncc3)co2)cc1,-12.86%
5,Cc1noc(C)c1-c1cccc(C2CCN(S(=O)(=O)N(C)C)CC2)n1,42.71%
6,Cc1cc(C)nc(Nc2nccnc2C2CCCN(C(CO)CO)C2)n1 (configuration not stated),36.66%
7,Cc1cc(C)c(CNC(=O)NCC(O)c2ccccc2F)c(=O)[nH]1 (configuration not stated),-14.22%
8,Cc1cc(C[C@@H]2CCC[C@H]2NCc2ccccc2C(F)(F)F)on1.O=C(O)CC(O)(CC(=O)O)C(=O)O,12.28%
9,CC(C(=O)NCC(C)(C)c1ccc2c(c1)OCCO2)n1cncn1 (configuration not stated),-4.418%
10,Cn1nnc(NCc2ccc(-c3ccc(Br)cc3)o2)n1,60.92%
11,CN(C)CCNc1ccc(-c2nc(COc3ccccc3)no2)cn1,16.69%
12,O=C(CC1CCCC1)N1CCC(c2cc3ncccc3c(O)n2)CC1,-42.1%
13,CCCc1ccc(C(C)Nc2ncnc3c2CCNC3)cc1 (configuration not stated),32.1%
14,Cc1noc(CCCNC(=O)CNC(=O)c2cc3ccccc3[nH]2)n1,17.25%
15,CCN(CC)S(=O)(=O)N1CCCC1c1nnc2n1CCN(C)CC2 (configuration not stated),42.64%
16,Cc1noc(Cl)c1CC(=O)N1CCCC1Cn1cccn1 (configuration not stated),17.08%
17,Cc1noc(NC(=O)c2ccc(C#N)cc2)n1,13.91%
18,CN(C)S(=O)(=O)N1CCN(c2ccnc(N3CCCCC3)n2)CC1,38.93%
19,O=C(NCC(O)c1ccccc1)Nc1cccs1 (configuration not stated),59.31%
20,CC(=O)c1ccn(CC(=O)Nc2nn(CC3CC3)c3ccccc23)n1,23.92%
21,O=C(CCN1CCCC1)N1CC[C@@H](c2ccc3ccccc3c2)[C@H](O)C1,59.79%
22,CCCc1ccc(N2CCN(Cc3nc4ccccc4n3C)CC2)cc1,-0.4475%
23,COC(=O)Cc1cn2cc(C(F)(F)F)ccc2n1,-22.96%

row,SMILES,Percent Effect
1,CNC(=O)N1CCc2nc(C(=O)NCc3cccc(OC)c3)sc2CC1,-3.356%
2,COc1cccc(N2CCN(Cc3cccc(CCN)c3)CC2=O)c1,56.89%
3,CN(Cc1nnc(C2CC2)n1C)C1CCN(Cc2ccc(F)cc2)C1 (configuration not stated),10.51%
4,O=C(CC1CC1)NC[C@]12COC[C@H]1CN(c1ncccn1)C2.O=C(O)C(F)(F)F,0.6787%
5,Cc1nnc(-c2cccc(C#N)c2)n1C1CCN(C(C)C)C1=O (configuration not stated),5.61%
6,CC1CCCCN1C(=O)c1ccc(=O)[nH]n1 (configuration not stated),-37.74%
7,CCc1ccccc1NC(=O)NCc1nnc(SC)n1C,-6.778%
8,COCCCN(C)c1nc(-c2ccncc2)nc(C)c1C,79.79%
9,Cc1nccc(CN2Cc3nccn3CC2c2ccccc2)n1 (configuration not stated),-4.199%
10,O=C(O)C(F)(F)F.O=C(O)C(F)(F)F.c1cncc(-c2ccc3c(c2)CCC32CCN(Cc3ccco3)CC2)c1,82.31%
11,NC(=O)c1cnc(NC2CCN(c3ccccn3)CC2)c(Cl)c1,18.4%
12,O=C(O)C(F)(F)F.O=C([C@H]1C[C@H]2OCC[C@H]2N(Cc2ccccn2)C1)N1CCCCO1,-19.88%
13,CCc1cc(NCCS(=O)(=O)N(C)C)nc(N2CCOCC2)n1,22.77%
14,O=C1CCC(c2nc(C3CCN(C(=O)Cc4cccs4)CC3)no2)N1 (configuration not stated),57.39%
15,CCN(Cc1ccccc1)S(=O)(=O)C1CCS(=O)(=O)CC1,11.98%
16,COc1cccc(-c2cc(C(=O)N3N=C(C)CC3(O)C(F)(F)F)[nH]n2)c1 (configuration not stated),58.69%
17,FC1(F)CCN(Cc2ccncc2)CC12CCN(c1cccnc1)C2.O=C(O)C(F)(F)F.O=C(O)C(F)(F)F.O=C(O)C(F)(F)F (configuration not stated),6.416%
18,COc1cccc(N2CCN(C(=O)COc3c(C)occc3=O)CC2)c1,16.48%
19,O=C(c1cc(-c2ccco2)cs1)N1CCCC1,81.62%
20,Cc1ccc(CSc2nc(N)cc(NCCS(=O)(=O)N(C)C)n2)cc1,52.28%
21,COCCN(Cc1ccccc1)Cc1nc(-c2ccsc2)no1,50.54%
22,CC(C)c1nc(N2CCC(N3CCCCCC3)CC2)c2cnn(C)c2n1,30.23%
23,Cc1cccc(CS(=O)(=O)NCc2nn(C)c3c2CCCC3)c1,18.68%

row,SMILES,Percent Effect
1,COCC1CN(Cc2ccccn2)Cc2cn(C)nc21.O=C(O)C(F)(F)F.O=C(O)C(F)(F)F.O=C(O)C(F)(F)F (configuration not stated),31.55%
2,CCC(C)N(C)C(=O)Nc1ccc(N2CCSCC2)cc1C (configuration not stated),109%
3,O=C(CC1CC1)N1CCN(Cc2ccncc2)c2ncccc2C1.O=C(O)C(F)(F)F.O=C(O)C(F)(F)F,7.793%
4,Cn1ncc2c1NC(=O)CC2c1c(F)cccc1Cl (configuration not stated),13.6%
5,Cc1cnn(CC2CCCN2C(=O)CCc2nc3ccccc3[nH]2)c1 (configuration not stated),16.22%
6,O=C(O)C(F)(F)F.O=C(O)C(F)(F)F.c1cc(CN2CCc3ncc(CN4CCOCC4)n3CC2)cs1,-22.34%
7,CC1(C(=O)NC2CCCC2)CCCN(c2cnccn2)C1 (configuration not stated),15.8%
8,COCCNC1(c2ccc(Cl)cc2)CCOCC1,-43.32%
9,CC1Cc2ccccc2N1Cc1occc1C(=O)NCC(=O)N(C)C (configuration not stated),0.4209%
10,Cc1ncc2c(n1)C1(CCN(C(=O)C3CC3)CC1)OCC2.Cl,55.8%
11,COc1ccc2c(c1)CC(C1CCOCC1)N(C(=O)c1ccnn1C)C2 (configuration not stated),13.18%
12,CCCn1nnnc1CN(C)C(C)c1ccc(C)cc1 (configuration not stated),18.09%
13,CNC(=O)CN1CCOCC12CCN(C(=O)c1ccc(C)cc1)CC2.O=C(O)C(F)(F)F,15.73%
14,CS(=O)(=O)NCc1ncn2c1CN(C(=O)C1CCCO1)CCC2 (configuration not stated),5.323%
15,Cc1occc1C(=O)N1CCC2(CC1)CN(c1ccccn1)CCO2.O=C(O)C(F)(F)F,15.62%
16,CCOc1ccc(C(F)(F)F)cc1NC(=O)N1CCNC(=O)C1,13.57%
17,CC(C)Nc1nc(N2CCCC2)nc2c1CN(C(C)C)CC2,61.73%
18,Cc1cc2ccccc2n1CCC(=O)N1CCCC2(CC1)CNC(=O)O2 (configuration not stated),-6.951%
19,CCC(O)CN1CCN(C(=O)c2ccc(Cn3cccc3)cc2)CC1 (configuration not stated),-35.22%
20,O=S(=O)(NCCNc1ccc(-n2cccc2)nn1)c1ccccc1,105.3%
21,CNc1ncc(-c2csc(NC(=O)C[C@H]3COCCN3)n2)cn1.Cl,-17.99%
